Screening results deposited in PubChem by National Center for Advancing Translational Sciences (NCATS).
BAZ2B block: qHTS Assay for Inhibitors of BAZ2B; Bromodomain adjacent to zinc finger domain protein 2B (Homo sapiens), Q9UIF8; AlphaScreen BAZ2B-H3K14Ac peptide displacement; Potency, µM (doses to about 114 µM), for inactives: at the top dose activity change, negative = inhibition, actives largely listed as inhibitors; hit rate 4.4% among 360,000; AID 504333, 2011; note: potency is the fitted concentration of half-maximal effect; % is set by controls: 0 for no effect and ±100 for the full control effect; nearly all actives have a fitted effect of over 60% in size
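Complex of BAZ2B and biotin-H3K14Ac (50 nM apiece) forms over 30 min at RT, then faces library compounds up to 110 uM for another 30 min; AlphaScreen beads added, 20 min dark incubation, luminescence read.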
PLK1 PBD block: qHTS for Inhibitors of PLK1-PDB (polo-like kinase 1 - polo-box domain): Primary Screen; Plk1 PBD binding of FITC phosphopeptide, fluorescence polarization; Serine/threonine-protein kinase PLK1 (Homo sapiens), P53350; hit rate 2.8% among 360,000; Potency, µM, inactives show max response, negative = inhibition, actives largely listed as inhibitors; note: potency is the fitted concentration of half-maximal effect; series mostly up to about 57 µM; % is set by controls: 0 for no effect and ±100 for the full control effect; nearly all actives have a fitted effect of over 65% in size
JMJD2A Tudor inh: qHTS Assay for Inhibitors of JMJD2A-Tudor Domain | Lysine-specific demethylase 4A (Homo sapiens), O75164 | AlphaScreen JMJD2A-Tudor / H3K4me3 peptide binding | Potency, µM (highest dose often 114 µM), for inactives: at the top dose activity change, negative = inhibition, hits mostly inhibitors | hit rate 4.4% among 390,000 | AID 504339, 2011; note: potency is the fitted concentration of half-maximal effect; % is set by controls: 0 for no effect and ±100 for the full control effect; nearly all actives have a fitted effect of over 50% in size
HP1b binding inh: HTS for Inhibitors of HP1-beta Chromodomain Interactions with Methylated Histone Tails; AlphaScreen HP1-beta / biotin-H3K9me3 peptide binding; hit rate 0.56% among 390,000; Chromobox protein homolog 1 (Homo sapiens), P83916; Potency, µM (doses to about 114 µM), for the others: at the highest dose activity change, negative = inhibition, hits mostly inhibitors; note: potency is the fitted concentration of half-maximal effect; nearly all actives have a fitted effect of over 70% in size
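AlphaScreen: HP1-beta (50 nM) preformed 30 min with biotin-H3(1-18)K9me3 peptide (50 nM) in PBS pH 7.4, 0.01% Tween-20. Compound added for 30 min at RT, then streptavidin donor/nickel chelate acceptor beads (10 ug/mL) for 30 min.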
PI5P4K alpha inh: qHTS for Inhibitors of phosphatidylinositol 5-phosphate 4-kinase (PI5P4K) | max response, % | PI5P4Kalpha enzyme, ADP-Glo luminescence, 60 min; stronger effect = lower value | Phosphatidylinositol 5-phosphate 4-kinase type-2 alpha (Homo sapiens), P48426 | hit rate 1.2% among 330,000 | AID 652105, 2013; active = max response of -50% or lower; inconclusive = between -30% and -50%; inactive = -30% or higher; note: value at the top dose of about 77 µM; % is set by controls: 0 for no effect and ±100 for the full control effect
Target sequence (P48426 whole entry, looked up): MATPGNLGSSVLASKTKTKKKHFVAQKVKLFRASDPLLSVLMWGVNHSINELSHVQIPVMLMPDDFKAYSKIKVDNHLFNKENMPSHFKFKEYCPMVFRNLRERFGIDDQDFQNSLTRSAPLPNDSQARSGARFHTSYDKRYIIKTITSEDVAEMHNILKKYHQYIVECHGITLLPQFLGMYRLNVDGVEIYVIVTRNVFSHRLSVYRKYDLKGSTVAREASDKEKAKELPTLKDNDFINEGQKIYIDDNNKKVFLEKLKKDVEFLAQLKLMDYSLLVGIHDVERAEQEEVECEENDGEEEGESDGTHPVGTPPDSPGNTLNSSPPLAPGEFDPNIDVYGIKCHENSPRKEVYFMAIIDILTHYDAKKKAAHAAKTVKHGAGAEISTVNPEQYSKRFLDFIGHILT
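Controls without substrate or without enzyme flank wells where PI5P4Kalpha converts substrate using 5 microM ATP (final). Incubation lasts 60 minutes at room temperature; ADP formed is read by ADP-Glo luminescence.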
G9a block: qHTS Assay for Inhibitors of Histone Lysine Methyltransferase G9a | AID 504332, 2011 | G9a H3K9 monomethylation, AlphaScreen, 2 h | hit rate 8.8% among 350,000 | Potency, µM (highest dose often 102 µM), without a hit: top-dose activity, negative = inhibition, hits mostly inhibitors; note: potency is the fitted concentration of half-maximal effect; % is set by controls: 0 for no effect and ±100 for the full control effect; nearly all actives have a fitted effect of over 75% in size
Target sequence (Q96KQ7 913-1193 limits assumed): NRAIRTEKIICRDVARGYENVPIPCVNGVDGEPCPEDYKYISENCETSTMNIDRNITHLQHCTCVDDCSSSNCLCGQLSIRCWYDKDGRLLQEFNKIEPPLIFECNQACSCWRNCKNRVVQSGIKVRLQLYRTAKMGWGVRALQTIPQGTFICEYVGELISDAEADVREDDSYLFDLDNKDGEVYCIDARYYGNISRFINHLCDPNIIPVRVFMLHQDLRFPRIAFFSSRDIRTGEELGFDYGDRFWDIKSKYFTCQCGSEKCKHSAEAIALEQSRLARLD
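Quantitative HTS format: methyltransferase activity on a biotin-tagged H3K9 peptide is measured by AlphaScreen, using a rabbit anti-monomethyl-H3K9 antibody with streptavidin donor and anti-IgG acceptor beads. Final levels are 20 nM enzyme, 500 nM peptide, 20 uM SAM; 2 h RT.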
The depositor's hits bear a star; ? = inconclusive; nt = no result shown; ! = not confirmed by another sample; [ ] = dose if it differs, or a comment. In the library only some 12% were active in any assay of this set; here they are far more common. Unless noted, calls come from the whole dose curve; as a rule, active = well fitted curve in the direction sought with a large enough effect; inconclusive = small, poorly fitted or top-dose-only effect, or another doubt; inactive = no such curve, though single readings can be large; an effect the other way counts as inactive or inconclusive.

SMILES | BAZ2B block | PLK1 PBD block | JMJD2A Tudor inh | HP1b binding inh | PI5P4K alpha inh | G9a block
O=c1[nH]c2ccc(NCc3ccc(-c4cccc(Cl)c4)o3)cc2[nH]1 | -9.9% | nt | -27.8% | 18.4% | nt | ?
Cc1ccc(NC(=S)Nc2ccc3nc(-c4ccccn4)c(-c4ccccn4)nc3c2)cc1C | ? | -25.2% | ? | -23.0% | -4.5 | 7.94µM*
O=C1CN(C(=O)Cc2ccc(F)cc2)C(c2ccccc2)c2cc(Cl)ccc2N1 (centres undefined) | -4.5% | nt | -21.2% | 34.9% | nt | -1.8%[59 µM]
CCn1nc(C)cc1-c1nnc(SCC(=O)Nc2ccccc2)n1CCCOC | 0.9% | 4.5% | 2.8% | 22.8% | 0.4 | nt
CS(=O)(=O)C1=NSC2=NC(=O)/C(=C\c3ccc(OS(=O)(=O)c4ccccc4)cc3)C(=N)N21 | 50.1µM* | 29.9µM* | ? | -9.7% | -62.5* | nt
CC(=O)Nc1ccc(CN2CCc3c([nH]c4ccccc34)C2c2ccccn2)cc1 (centres undefined) | ? | -10.1% | ? | -8.6% | 1.5 | ?
COc1cccc(C(c2sc3nc(-c4ccco4)nn3c2O)N2CCC3(CC2)OCCO3)c1 (centres undefined) | -17.7% | nt | -18.5% | 4.1% | nt | ?
O=C(O)c1cc(N2N=C(C(F)(F)F)/C(=C/C=C/c3ccco3)C2=O)ccc1Cl | 12.6µM* | 0.532µM* | 1µM* | 1.58µM* | -93.2* | 2.51µM*
COc1cc(/C=C/C(=O)O)cc(Br)c1O | ? | -0.2% | -3.8% | 28.1% | -18.0 | 19.5%[12.7 µM]
CCC(C)NCCOc1ccc(Br)cc1 (centres undefined) | ? | -7.0% | 3.55µM* | ? | -0.9 | 12.6µM*
COc1ccccc1CNC(=O)COC(=O)CNS(=O)(=O)c1ccc(C)cc1 | -26.5% | -7.1% | -18.8% | 9.3% | -1.3 | 70.8µM*
CC(=O)N1CCC2(CCCN(C(=O)Nc3cccc(C#N)c3)C2)CC1 | nt | nt | nt | nt | nt | -1.0%[12.7 µM]
Cc1ccc(S(=O)(=O)N2C(c3ccc(Cl)c(Cl)c3)CC=C(C(=O)O)C2c2ccc(Cl)cc2)cc1 (centres undefined) | nt | 26.7µM* | nt | nt | -1.5 | nt
Cc1ccc(NNC(=O)c2cc(C(C)(C)C)nn2Cc2ccccc2)cc1 | 0.1% | -9.7% | 70.8µM* | ? | 0.6 | 3.55µM*
CCOc1ccc(/C=N/Nc2nc(C)cs2)c(O)c1 | ? | -25.3% | ? | 19.0% | -21.6 | nt
COC(=O)c1cc2oc(C)cc2n1Cc1cc(C)ccc1C | -31.6% | nt | -29.5% | 13.6% | nt | ?
CSc1nnc2n(-c3cccc(C)c3)c(=O)c3c4c(sc3n12)CCCC4 | -0.2% | nt | -9.3% | 27.3% | nt | -43.6%[59 µM]
c1coc(CSSCc2ccco2)c1 | -4.0% | 11.9µM* | 56.2µM* | ? | ? | 20.2%[2.33 µM]
COc1ccc(CN2CCN(c3ccccc3OC)CC2)cc1OC | 50.1µM* | -8.9% | 22.4µM* | ? | 0.2 | nt
CC(=O)OCCc1c(C)nc2nc[nH]n2c1=O | -9.0% | ? | -29.2% | 10.5% | -7.0 | 50.1µM*
CC(NCc1ccc(S(N)(=O)=O)cc1)C(=O)N1CCc2ccccc21 (centres undefined) | -17.9% | -6.6% | -14.0% | 27.9% | 1.6 | 3.9%
COc1cc(C2CC(=O)c3cnc(N4CCN(Cc5ccccc5)CC4)nc3C2)cc(OC)c1OC (centres undefined) | -36.1% | -15.5% | -35.7% | -20.2% | 3.3 | ?
Cc1c(Br)c([N+](=O)[O-])nn1CC(=O)Nc1sc2c(c1C(=O)OC(C)C)CCCC2 | 6.3% | 18.9µM* | -16.2% | -17.2% | nt | ?
COc1ccc(CN2C(=O)c3cccnc3C2=O)cc1S(=O)(=O)N1CC(C)CC(C)C1 (centres undefined) | ? | -7.5% | -5.6% | 25.9% | -0.6 | 1.2%
Nc1ccc(NC2C[C@@H](C(=O)O)NC2=O)cc1 (some centres undefined) | -22.4% | -7.9% | -15.3% | 35.0% | -2.7 | 50.1µM*
SMILES | BAZ2B block | PLK1 PBD block | JMJD2A Tudor inh | HP1b binding inh | PI5P4K alpha inh | G9a block
Cc1c(C(=O)O)sc2nc(CSc3ncc(C(F)(F)F)cc3Cl)[nH]c(=O)c12 | 50.1µM* | -28.7% | 50.1µM* | ? | ? | 8.2%[59 µM]
C/C(CC(=O)Nc1ccc(N(C)C)cc1)=N\NC(=O)c1ccc([N+](=O)[O-])cc1Cl | ? | 21.2µM* | ? | ? | -11.7 | 44.7µM*
CCOc1ccc(-n2c(=O)c3c4c(sc3n(CC(=O)NC(C)CC)c2=O)CCCC4)cc1 (centres undefined) | 4.5% | nt | -12.3% | 16.9% | nt | 1.4%[59 µM]
C[C@@H](N)C1CCC(C(=O)Nc2ccncc2)CC1 (some centres undefined) | nt | nt | nt | nt | nt | 29.9µM*!
O=C(CCc1c[nH]c2ccccc12)NCCc1ccc(O)cc1 | 2.1% | -1.0% | -23.3% | 33.6% | 12.1 | 13.6%
CC(=O)NC(Cc1c[nH]c2ccccc12)C(=O)OCC(=O)Nc1ccc2c(c1)OCO2 (centres undefined) | 2.8% | 1.4% | -19.8% | 10.4% | -3.3 | -8.7%[59 µM]
O=C(c1cnccn1)N1CCC[C@@]2(CCN(c3ccncc3)C2)C1 | nt | nt | nt | nt | nt | 25.9%[12.7 µM]
O=C(COc1ccccc1/C=C\c1[nH]c(=O)[nH]c(=O)c1[N+](=O)[O-])Nc1ccccc1 | -7.8% | -12.4% | -24.3% | -9.6% | -69.5* | ?
Cc1ccc(NS(=O)(=O)c2cc(C(=O)NCCCN(C)C)ccc2Cl)cc1Cl | 6.0% | -4.4% | -6.8% | 33.5% | 1.7 | 79.4µM*
O=C(OCn1ncc(Br)c(Br)c1=O)c1ccccc1Cl | -9.0% | 18.9µM* | -9.4% | 63.7% | -6.8 | 0.5%[12.7 µM]
COC(=O)c1cc2oc3ccccc3c2n1CC(=O)Nc1cccc(SC)c1 | -0.3% | nt | -16.4% | 6.7% | nt | -0.2%[59 µM]
Cc1ccc(S(=O)(=O)N2[C@@H](c3ccc(C(C)(C)C)cc3)C(C(=O)O)=CC[C@H]2c2cccs2)cc1 | nt | 23.8µM* | -15.9% | 14.3% | 4.7 | nt
Cc1cccc(C)c1NC(=O)CSc1nc2[nH]c(=O)cc(O)c2s1 | 11.0% | -17.0% | -5.7% | 38.2% | -16.9 | -8.8%[12.7 µM]
Cc1ccc(S(=O)(=O)N2C(=O)C(C)SC2=Nc2ccccc2)cc1 (centres undefined) | 2.5% | -13.3% | -12.1% | 4.9% | 5.0 | 0.1%
Cc1ccc(NC(=O)CN2CCc3ccccc3C2)cc1S(=O)(=O)N(C)C | 50.1µM* | -16.6% | 3.16µM* | ? | -10.5 | 10µM*
Cc1nn(S(=O)(=O)c2ccc(Br)cc2)c(C)c1S(=O)(=O)N1CCCCCC1 | 2.9% | nt | -8.7% | 28.8% | nt | -3.5%[59 µM]
CCOC(=O)c1cc(S(=O)(=O)N2CCN(c3ccc(C(C)=O)cc3)CC2)[nH]n1 | ? | nt | -9.3% | 21.4%[57 µM] | nt | 12.6µM*
CN(C)CCSc1nc(N)c2c3c(sc2n1)CN(C)CC3 | -7.1% | -25.4% | -14.4% | 10.2% | 7.3 | 44.7µM*
